Nine molecules from the supplement of paper PMC9262897, “Low-cost anti-mycobacterial drug discovery using engineered E. coli” (Nature Communications, 2022) can be followed below.

Structures are written as SMILES. Counter-ions that a name gives are not always drawn. ± gives the standard deviation of the averaged measurements.

Holding throughout (experiment): growth (OD600 after 10 h); higher = more growth (less inhibition)
The subject of assay [1] is E. coli TESEC Alr+ wild-type control. As to conditions: compound 0.1 mM; raw OD600 reference: median of DMSO wells 0.241, cell-free background 0.041. On the procedure:
(§1)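 TESEC Mtb Alr E. coli, or the Alr+ wild-type control, in 384-well plates with Prestwick library compounds at 0.1 mM and 1% DMSO, across arabinose induction levels of 1E3 to 1E7 nM. Growth is read as OD600 after 10 h at 37 °C in triplicate biological replicates.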

Assay [2] deals with E. coli TESEC Mtb Alr. To be noted: compound 0.1 mM. On the procedure:
as §1

The test system of another assay is E. coli TESEC Mtb Asd. To be noted: compound 0.1 mM. On the procedure: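 TESEC E. coli strains in which the native enzyme is deleted and replaced by arabinose-inducible Mtb Asd, DapB, CysH or TrpD, each grown in its selective medium. Strains were screened against the Prestwick library at 0.1 mM and 1% DMSO in 384-well format at low and high arabinose induction. Growth is read as OD600 after 10 h in triplicate.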

For assay [3], the system named is E. coli TESEC Alr+ wild-type control. To be noted: compound 0.1 mM; raw OD600 reference: median of DMSO wells 0.49, cell-free background 0.052. On the procedure:
(§2)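 TESEC Mtb Alr E. coli (ΔaraC ΔtolC ΔentC Δalr ΔdadX, arabinose-inducible Mtb Alr) or the Alr+ wild-type control strain, grown in defined M9-fructose medium without D-alanine in 96-well plates with Prestwick library compounds at 0.1 mM and 1% DMSO. Low Alr induction is 0.1 µM arabinose and high induction is 10 mM arabinose.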

Assay [4] relates to E. coli TESEC Mtb Alr. To be noted: compound 0.1 mM. The procedure:
as §2
This is another data set of the same source.

[5] abbreviates: arabinose 1000 nM, raw OD600 reference: median of DMSO wells 0.294, cell-free background 0.041.
Setting [6] is: arabinose 10000 nM, raw OD600 reference: median of DMSO wells 0.264, cell-free background 0.041.
[7] abbreviates: arabinose 100000 nM, raw OD600 reference: median of DMSO wells 0.201, cell-free background 0.041.
The mark [8] stands for this setting: arabinose 1000000 nM, raw OD600 reference: median of DMSO wells 0.193, cell-free background 0.041.
Where [9] appears, read: arabinose 10000000 nM, raw OD600 reference: median of DMSO wells 0.146, cell-free background 0.041.
[10] abbreviates: arabinose induction (level): High, raw OD600 reference: median of DMSO wells 0.331, cell-free background 0.041.
The mark [11] stands for this setting: arabinose induction (level): Low, raw OD600 reference: median of DMSO wells 0.417, cell-free background 0.041.
Setting [12] is: arabinose 100 nM, raw OD600 reference: median of DMSO wells 0.413, cell-free background 0.052.
[13] abbreviates: arabinose 10000000 nM, raw OD600 reference: median of DMSO wells […], cell-free background 0.052.

`CN(C)CCN1C(=O)c2ccccc2N(C)c2ccccc21` [Dibenzepine hydrochloride]: the growth in assay [1] stood at 0.234 ± 0.0039; with E. coli TESEC Mtb Alr [2] (setting [5]) it was 0.312 ± 0.018; in the assay with E. coli TESEC Mtb Alr [2] (setting [6]), 0.286 ± 0.0089; in the assay on E. coli TESEC Mtb Alr [2] (setting [7]), 0.185 ± 0.03; in the assay with E. coli TESEC Mtb Alr [2] (setting [8]) it was 0.167 ± 0.0098; in the assay on E. coli TESEC Mtb Alr [2] (setting [9]), 0.139 ± 0.0036. Moreover, the growth with E. coli TESEC Mtb Asd (setting [10]) stood at 0.23 ± 0.059; with E. coli TESEC Mtb Asd (setting [11]), 0.317 ± 0.04; in assay [3], 0.608 ± 0.13; in the assay with E. coli TESEC Mtb Alr [4] (setting [12]), 0.415 ± 0.0072; in the assay on E. coli TESEC Mtb Alr [4] (setting [13]), 0.34 ± 0.015.
Take `OCCOCCN1CCN(C(c2ccccc2)c2ccc(Cl)cc2)CC1` (configuration not stated) [Hydroxyzine dihydrochloride]: the growth is 0.142 ± 0.0048 in assay [1]; 0.202 ± 0.0073 in the assay with E. coli TESEC Mtb Alr [2] (setting [5]); 0.243 ± 0.004 with E. coli TESEC Mtb Alr [2] (setting [6]); 0.171 ± 0.0032 with E. coli TESEC Mtb Alr [2] (setting [7]); 0.11 ± 0.0035 in the assay on E. coli TESEC Mtb Alr [2] (setting [8]); 0.1214 ± 0.0011 in the assay with E. coli TESEC Mtb Alr [2] (setting [9]). The growth came out at 0.164 ± 0.0026 in the assay on E. coli TESEC Mtb Asd (setting [10]), 0.27 ± 0.013 in the assay with E. coli TESEC Mtb Asd (setting [11]), 0.421 ± 0.009 with E. coli TESEC Mtb Alr [4] (setting [12]) and 0.219 ± 0.011 in the assay on E. coli TESEC Mtb Alr [4] (setting [13]).
With `CN1CCN(C(c2ccccc2)c2ccccc2)CC1` [Cyclizine hydrochloride], the growth in assay [1] turned out to be 0.216 ± 0.0082; in the assay on E. coli TESEC Mtb Alr [2] (setting [5]), 0.278 ± 0.011; in the assay with E. coli TESEC Mtb Alr [2] (setting [6]), 0.256 ± 0.0077; in the assay on E. coli TESEC Mtb Alr [2] (setting [7]), 0.188 ± 0.025; in the assay with E. coli TESEC Mtb Alr [2] (setting [8]) it was 0.142 ± 0.013; in the assay on E. coli TESEC Mtb Alr [2] (setting [9]) it was 0.142 ± 0.0021. Also, the growth stood at 0.173 ± 0.0089 with E. coli TESEC Mtb Asd (setting [10]), 0.31 ± 0.039 with E. coli TESEC Mtb Asd (setting [11]), 0.41 ± 0.011 in the assay with E. coli TESEC Mtb Alr [4] (setting [12]) and 0.325 ± 0.0044 in the assay with E. coli TESEC Mtb Alr [4] (setting [13]).
As to `CC[N+](CC)(CC)CCOc1cccc(OCC[N+](CC)(CC)CC)c1OCC[N+](CC)(CC)CC` [Gallamine triethiodide], the growth was determined as 0.245 ± 0.011 in assay [1]; 0.308 ± 0.014 with E. coli TESEC Mtb Alr [2] (setting [5]); 0.2806 ± 0.0014 in the assay on E. coli TESEC Mtb Alr [2] (setting [6]); 0.233 ± 0.017 in the assay with E. coli TESEC Mtb Alr [2] (setting [7]); 0.191 ± 0.0068 in the assay on E. coli TESEC Mtb Alr [2] (setting [8]); 0.1674 ± 0.00091 in the assay with E. coli TESEC Mtb Alr [2] (setting [9]). In addition, the growth with E. coli TESEC Mtb Asd (setting [10]) came to 0.233 ± 0.013; in the assay with E. coli TESEC Mtb Asd (setting [11]), 0.368 ± 0.033; in the assay on E. coli TESEC Mtb Alr [4] (setting [12]), 0.4196 ± 0.0011; in the assay with E. coli TESEC Mtb Alr [4] (setting [13]) it was 0.372 ± 0.017.
Turning to `CC1(C)O[C@@H]2C[C@H]3[C@@H]4C[C@H](F)C5=CC(=O)C=C[C@]5(C)[C@H]4[C@@H](O)C[C@]3(C)[C@]2(C(=O)CO)O1` [Flunisolide], the growth is 0.204 ± 0.015 in assay [1]; 0.297 ± 0.0098 in the assay with E. coli TESEC Mtb Alr [2] (setting [5]); 0.261 ± 0.0019 with E. coli TESEC Mtb Alr [2] (setting [6]); 0.192 ± 0.011 in the assay on E. coli TESEC Mtb Alr [2] (setting [7]); 0.159 ± 0.0049 in the assay on E. coli TESEC Mtb Alr [2] (setting [8]); 0.138 ± 0.0048 in the assay with E. coli TESEC Mtb Alr [2] (setting [9]). Besides, the growth with E. coli TESEC Mtb Asd (setting [10]) was 0.342 ± 0.064; in the assay with E. coli TESEC Mtb Asd (setting [11]) it was 0.458 ± 0.025; with E. coli TESEC Mtb Alr [4] (setting [12]), 0.4 ± 0.0095; in the assay with E. coli TESEC Mtb Alr [4] (setting [13]), 0.335 ± 0.012.
In the case of `C[C@]12CC[C@@H]3c4ccc(O)cc4CC[C@H]3[C@@H]1C[C@@H](O)[C@@H]2O` [Estriol], the growth in assay [1] amounted to 0.152 ± 0.0072; in the assay on E. coli TESEC Mtb Alr [2] (setting [5]) it was 0.218 ± 0.018; with E. coli TESEC Mtb Alr [2] (setting [6]), 0.277 ± 0.015; in the assay with E. coli TESEC Mtb Alr [2] (setting [7]), 0.148 ± 0.0042; with E. coli TESEC Mtb Alr [2] (setting [8]) it was 0.135 ± 0.0069; in the assay with E. coli TESEC Mtb Alr [2] (setting [9]), 0.143 ± 0.0047. Moreover, the growth in the assay with E. coli TESEC Mtb Asd (setting [10]) was found to be 0.221 ± 0.043; in the assay on E. coli TESEC Mtb Asd (setting [11]) it was 0.264 ± 0.034; in the assay with E. coli TESEC Mtb Alr [4] (setting [12]) it was 0.432 ± 0.0087; in the assay on E. coli TESEC Mtb Alr [4] (setting [13]) it was 0.258 ± 0.013.
With `CCN(CC)CCNC(=O)COc1ccc(OC)cc1` [Mefexamide hydrochloride], the growth in assay [1] was 0.24 ± 0.0042; in the assay with E. coli TESEC Mtb Alr [2] (setting [5]) it was 0.285 ± 0.019; in the assay on E. coli TESEC Mtb Alr [2] (setting [6]), 0.2683 ± 0.0018; with E. coli TESEC Mtb Alr [2] (setting [7]) it was 0.196 ± 0.01; with E. coli TESEC Mtb Alr [2] (setting [8]), 0.182 ± 0.0058; in the assay with E. coli TESEC Mtb Alr [2] (setting [9]), 0.143 ± 0.0038. The growth in the assay on E. coli TESEC Mtb Asd (setting [10]) was 0.304 ± 0.1; with E. coli TESEC Mtb Asd (setting [11]), 0.411 ± 0.013; in the assay on E. coli TESEC Mtb Alr [4] (setting [12]) it was 0.421 ± 0.0097; in the assay on E. coli TESEC Mtb Alr [4] (setting [13]) it was 0.343 ± 0.0047.
For the molecule `CC(CN(C)C)C(C)(O)Cc1ccc(Cl)cc1` (configuration not stated) [Clobutinol hydrochloride], the growth in assay [1] was found to be 0.221 ± 0.0026; with E. coli TESEC Mtb Alr [2] (setting [5]) it was 0.263 ± 0.018; in the assay on E. coli TESEC Mtb Alr [2] (setting [6]), 0.265 ± 0.0075; with E. coli TESEC Mtb Alr [2] (setting [7]) it was 0.197 ± 0.0069; with E. coli TESEC Mtb Alr [2] (setting [8]) it was 0.181 ± 0.0066; with E. coli TESEC Mtb Alr [2] (setting [9]), 0.142 ± 0.013. Further, the growth in the assay with E. coli TESEC Mtb Asd (setting [10]) stood at 0.222 ± 0.015; in the assay on E. coli TESEC Mtb Asd (setting [11]) it was 0.353 ± 0.1; in assay [3] it was 0.588 ± 0.083; with E. coli TESEC Mtb Alr [4] (setting [12]), 0.405 ± 0.0082; with E. coli TESEC Mtb Alr [4] (setting [13]), 0.3421 ± 0.0029.
As for `Cc1cc(=O)oc2cc(O)ccc12` [Hymecromone], the growth amounted to 0.227 ± 0.0065 in assay [1]; 0.286 ± 0.024 with E. coli TESEC Mtb Alr [2] (setting [5]); 0.25 ± 0.0054 in the assay on E. coli TESEC Mtb Alr [2] (setting [6]); 0.177 ± 0.012 in the assay on E. coli TESEC Mtb Alr [2] (setting [7]); 0.182 ± 0.0058 with E. coli TESEC Mtb Alr [2] (setting [8]); 0.148 ± 0.0076 in the assay with E. coli TESEC Mtb Alr [2] (setting [9]). For the same molecule, the growth with E. coli TESEC Mtb Asd (setting [10]) was determined as 0.317 ± 0.033; in the assay with E. coli TESEC Mtb Asd (setting [11]), 0.411 ± 0.013; with E. coli TESEC Mtb Alr [4] (setting [12]), 0.406 ± 0.017; in the assay on E. coli TESEC Mtb Alr [4] (setting [13]) it was 0.355 ± 0.0061.
